Screening data deposited in PubChem BioAssay by Buhrlage Lab, Dana-Farber Cancer Institute and Novartis Institutes for BioMedical Research (Cambridge, Mass).
USP30 inh = inhibitors of human USP30 deubiquitinase; Ubiquitin carboxyl-terminal hydrolase 30 (Homo sapiens), Q70CQ3; purified USP30, Ub-rhodamine cleavage fluorescence; inhibition, % at 25 µM; 47,000 compounds, 5.3% hits; AID 1645860, 2021
USP28 inh = inhibitors of human USP28 deubiquitinase. purified USP28, Ub-rhodamine cleavage fluorescence, 30 min. inhibition, % at 25 µM. 47,000 compounds, 3% hits. AID 1645857, 2021
USP10 block = inhibitors of human USP10 deubiquitinase; Ubiquitin carboxyl-terminal hydrolase 10 (Homo sapiens), Q14694; 47,000 compounds, 1.1% hits; purified USP10, Ub-rhodamine fluorescence, 60 min; inhibition, % at 20 µM
USP17 block = inhibitors of human USP17 deubiquitinase | inhibition, % at 50 µM | 47,000 compounds, 6.5% hits | purified USP17, Ub-rhodamine cleavage fluorescence, 3 h | Ubiquitin carboxyl-terminal hydrolase 17-like protein 5 (Homo sapiens), A8MUK1
USP8 inh = inhibitors of human USP8 deubiquitinase | inhibition, % at 20 µM | 47,000 compounds, 4.2% hits | Ubiquitin carboxyl-terminal hydrolase 8 (Homo sapiens), P40818 | AID 1645853, 2021 | purified USP8, Ub-rhodamine cleavage fluorescence, 30 min
* marks the source's active call; other numbers are inactive results; . = no result given. The list is not random: actives were taken first. Their share in the collection is about 13%. Cut-off read from the data, not from the text of the source: active = inhibition above about 30%; inactive = the rest.

SMILES	USP30 inh	USP28 inh	USP10 block	USP17 block	USP8 inh
O=C(Cn1cc(C(=O)c2ccccc2)c(=O)c2cc(F)ccc21)Nc1ccc2c(c1)OCO2	-22	-13	26	-6	59*
Cc1ccc2cc(-c3noc(C)n3)c(NC(C)c3ccccn3)nc2c1 (stereo not drawn)	-17	-6	3	-12	4
CCOc1ccc(NS(=O)(=O)c2ccc(NC(=O)Nc3ccccc3)cc2)cc1	83*	49*	34*	10	45*
Oc1ccc(Br)cc1CNc1ccc(F)cc1	19	60*	8	53*	85*
Cc1cn2c3c(=O)n(C)c(=O)n(C)c3nc2n1Cc1cccc2ccccc12	48*	10	3	7	-80
O=C(NCC1CC1)C1CCCN(c2ccc(-c3ccccc3)nn2)C1 (stereo not drawn)	0	-3	0	-10	0
Nc1nc(OCc2ccccc2)c2[nH]c(/C=C/c3cccs3)nc2n1	84*	67*	15	17	72*
Cc1nc(N2CCCCC2)ncc1-c1cc(=O)[nH]c(N2CCN(c3ccccc3)CC2)n1	21	8	3	8	2
COc1ccc(NS(=O)(=O)c2ccc(OC)c(NC(=O)c3ccc(OC)cc3)c2)cc1	15	5	7	5	2
COc1ccc(-n2nnnc2CNC(=O)Nc2cccc(C)c2)cc1	0	9	0	-3	3
CCn1c(C)c(-c2nc(C3CC3)no2)c(S(=O)(=O)N2CCC(C)CC2)c1C	10	10	0	11	18
Cc1c(C(=O)CSc2nc3ccccc3[nH]2)c2ccccc2n1C	8	5	-6	.	-11
CC1=NOC(CNC(=O)Nc2ccccc2F)C1 (stereo not drawn)	0	0	2	.	10
COCCCN1CCS(=O)(=O)c2c(Cl)c(F)nc(Oc3ccc(C#N)cc3)c21	-16	20	10	80*	91*
Cc1cc(Nc2ccccn2)nc(C2CCCN(C(=O)C3CCCC3)C2)n1 (stereo not drawn)	0	-11	1	-2	0
Cc1cccc(NC(=O)CCc2nc(CSc3nc4ccccc4o3)no2)c1C	19	23	1	18	-92
COCCCNC(=O)c1ccc(-c2ccc(S(=O)(=O)N3CCCC3)cc2)cc1	3	-4	-2	.	-15
CCc1ccc(-c2noc(CSc3ccc(-c4ccccc4)nn3)n2)cc1	0	17	3	5	5
Cc1c(O)c(O)c2c(c1O)COC2	-108	1	-2	39*	2
CCn1c(=O)c(C(=O)N2CCN(c3cc(Cl)ccc3C)CC2)nc2ccccc21	-8	7	0	4	1
COc1ccc(OC)c(NC(=O)c2ccc(-n3nnnc3SC)cc2)c1	17	16	1	80*	20
CCN(CC)c1ccc(C(=O)NCCOC(=O)c2cc(-c3ccncc3)nc3ccccc23)cc1	-3	-7	2	-6	-9
Cc1ccc(C)c(CSc2ncnc3nc[nH]c23)c1	-8	40*	3	-6	-19
COCc1cccc(C(=O)Nc2ccc3c(c2)NC(=O)C(C)O3)c1 (stereo not drawn)	14	1	-1	2	-3
COc1ccc(CC(=O)N2C[C@H]3C[C@H]4[C@](C2)(CN(C)S4(=O)=O)O3)cc1	24	7	0	11	20
SMILES	USP30 inh	USP28 inh	USP10 block	USP17 block	USP8 inh
COc1cnc(CSc2ccccc2)cc1OCC(=O)Nc1ccccc1F	25	-3	7	36*	5
Clc1ccc2oc(-c3cccs3)nc2c1	10	4	5	5	2
O=C(N[C@H]1CCCc2ccccc21)c1cc(-c2ccco2)on1	-155	0	-6	47*	33*
Cc1ccccc1CNC(=O)CCc1ccc2nc(NC(=O)C(C)C)sc2c1	8	-4	0	21	-7
O=C(COC(=O)CCc1nc2ccccc2[nH]c1=O)Nc1ccc([N+](=O)[O-])cc1	-200	-23	-6	3	81*
CC(C)c1nc2c(c(=O)c3ccccc3n2C)c(=O)n1CCc1ccccc1	50*	35*	7	4	1
Cc1nccc(C2CCCN(C(=O)Cc3c(C)n[nH]c3C)C2)n1 (stereo not drawn)	-13	-9	-2	1	3
Cc1ccc(NC(=O)C2CCCN(C(=O)c3cc(-c4cccnc4)n[nH]3)C2)cc1 (stereo not drawn)	2	-1	0	2	-27
CCN(CC)C(=O)Cn1cc(S(=O)(=O)Cc2ccccc2Cl)c2ccccc21	18	16	0	38*	1
O=C(C[C@@H]1CCN2C[C@@H]1CCCOc1ccccc1CN(C(=O)Nc1ccccc1)CC2=O)N1CCOCC1	79*	74*	-5	75*	-12
CCc1ccc2[nH]c3c(c(=O)c2c1)CN(CC(=O)NCc1ccc2c(c1)OCO2)CC3	24	19	0	70*	21
COc1ccc(-n2nc(C)c3sc(N4CCN(C(C)=O)CC4)nc32)cc1	-14	-6	-1	-10	-1
Cc1cc(N2CC(C)OC2=O)nc(C2CCN(C(=O)OC(C)(C)C)CC2)n1 (stereo not drawn)	35*	14	2	12	9
O=C(Cn1cnc2ccccc21)N1CCc2ccccc21	-8	5	0	34*	1
CC(=O)NC[C@H]1C[C@]2(C)[C@@H](CCCC[C@]2(C)O)N1C(=O)c1ccnn1C	7	0	-3	5	4
O=C1CC(c2nc3ccccc3n2Cc2ccccc2)CN1Cc1ccccc1 (stereo not drawn)	22	9	4	9	10
O=C(Nc1cccc([N+](=O)[O-])c1)Nc1ccc2snnc2c1	-16	6	56*	-5	95*
Cc1ccc(NC(=O)Cn2c(C)cc(=O)n3nc(C4CCCCC4)nc23)cc1	-14	4	-2	-2	-5
COc1ccc(-n2nnc(C(=O)Nc3ccccc3)c2N)cc1	14	12	4	51*	19
O=C(NC1CCN(c2nc(-c3cccnc3)nc3ccccc23)CC1)c1cccnc1	3	52*	1	9	6
COc1ccc(C)cc1NC(=O)c1ccc(-n2nnnc2SC)cc1	52*	28	1	73*	17
Cc1nn(-c2ccccc2)c(C)c1C(=O)OCC(=O)Nc1cccc(Br)c1	-6	81*	7	-15	3
CCCCn1c(=O)c2sccc2n2c(CCC(=O)NC(C)c3ccccc3)nnc12 (stereo not drawn)	26	2	3	22	-28
CCCOc1cccc(C(=O)Oc2ccc(-n3cnnn3)cc2)c1	27	10	6	8	16
